Data taken from the supplement of paper PMC6555819.

Legend:
Assay in all cases: PBM binding z-score (relative to random genomic background probes); higher = stronger binding; sequences stand for … in GC…GCGATTGACAGCGTAGAATGAAGG
[1] = system: PPARg:RXRa DBDmut IVT, anti-RXR (DBD mutation: RXRa K156A/R161A, NR concentration 270 nM, RXRa partner concentration 90 nM)
In short: (§1)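 Each nuclear receptor dimer, without ligand, was incubated for 1 h on custom Agilent 4×180K protein-binding microarrays. Binding was detected with antibodies against each partner (one per run), and scanned fluorescence was regression-normalized. The binding z-scores are referenced to random human genomic background probes.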

[2] = system: PPARg:RXRa IVT, anti-PPARg (NR concentration 270 nM, RXRa partner concentration 90 nM)
In short: as §1

[3] = system: PPARg DBDmut:RXRa IVT, anti-PPARg (DBD mutation: PPARg1 K132A/R137A, NR concentration 270 nM, RXRa partner concentration 90 nM)
In short: as §1

[4] = system: PPARg DBDmut IVT, anti-PPARg (DBD mutation: PPARg1 K132A/R137A, NR concentration 270 nM)
In short: as §1

[5] = system: PPARg homodimer (NR concentration 180 nM)
In short: as §1

[6] = system: PXR:RXRa (NR concentration 270 nM, RXRa partner concentration 90 nM)
In short: as §1

[7] = system: PXR homodimer (NR concentration 270 nM)
In short: as §1

[8] = system: RARa:RXR (NR concentration 270 nM, RXRa partner concentration 90 nM)
In short: as §1

[9] = system: RARa homodimer (NR concentration 270 nM)
In short: as §1

[10] = system: RARb:RXRa (NR concentration 270 nM, RXRa partner concentration 90 nM)
In short: as §1

| Sequence | PBM binding z-score [1] | PBM binding z-score [2] | PBM binding z-score [3] | PBM binding z-score [4] | PBM binding z-score [5] | PBM binding z-score [6] | PBM binding z-score [7] | PBM binding z-score [8] | PBM binding z-score [9] | PBM binding z-score [10] |
| --- | --- | --- | --- | --- | --- | --- | --- | --- | --- | --- |
| TCGGCTAGGTCAACGATGGTCAGCTAATCTGCTA | 3.13 | 3.06 | -0.836 | -0.603 | 1.19 | 1.58 | -0.468 | 2.04 | -0.329 | 3.97 |
| CAGCCTAGGTCAGGGCGAGTATAGGAGGAACGTT | 1.68 | 1.54 | -1.19 | -1.55 | 0.665 | 0.305 | -0.665 | 1.11 | -0.626 | 3.19 |
| TCAGACAGGTGAAGGTAACTCCGGTACGCAGTCG | 2.59 | 1.09 | -0.276 | -0.342 | 0.498 | 0.475 | -0.04 | 0.651 | 0.0905 | 1.1 |
| CTGACTGGGGCATAAGGTTACCATAAGCCAGCCC | 4.6 | 4.79 | 0.707 | -0.07 | 1.02 | 0.767 | -0.461 | 1.62 | -0.242 | 1.94 |
| CCTTACGGGTCACGCGGTTATAGCACGACGAGCG | 4.11 | 4.96 | 0.683 | 0.817 | 1.05 | 3.53 | -0.0866 | 4.59 | 0.82 | 4.33 |
| GCTGCTAGGTCAACTGATTGTCAGCTAAAGCTCG | 4.92 | 4.51 | -0.116 | -0.522 | 0.898 | 1.19 | -0.593 | 2.27 | -0.584 | 4.25 |
| CGTCCAAGGTGAGCAGGTCAGTGAAAGCGACGTG | 1.99 | 2.14 | -0.318 | -0.865 | 0.43 | 0.116 | -0.516 | 0.783 | -0.389 | 2.67 |
| ATACGAAGGTGATCGTGAGGTCGTTGATACTAAC | 0.525 | 0.827 | 0.418 | -0.452 | 0.589 | 2.82 | 1.23 | 2 | 0.134 | 1.29 |
| TCTATTAGTTGATTAGGGCAAACGAAACAGCGGA | 1.88 | 1.04 | 0.889 | 1.04 | 0.195 | 0.343 | 0.106 | 0.325 | 0.996 | 0.708 |
| CCCCGGAGGACAACAGGAGGTCAGAGCTGCCAGA | -0.654 | 0.373 | -1.55 | -1.4 | 2.15 | 2.19 | 0.777 | 2.7 | 0.677 | 2.86 |
| TAGCCTAGGTCATGGGCCGGTATACCACGCGAAC | 1.46 | 3.44 | -0.00724 | -0.404 | 1.23 | 1.8 | -0.488 | 2.94 | -0.0532 | 3.9 |
| GCAGGCAGGTGAAACGCAGGTAACTCAGGGTGGC | 1.12 | 0.912 | -1 | -1.1 | -0.662 | -0.0371 | -1.2 | 0.429 | -0.796 | 0.562 |
| TCGAGTAGGTTACGAATGGGGCATTCAGCTTTCT | 3.5 | 2.62 | -0.724 | -1.15 | -0.342 | -0.00987 | -0.855 | 0.446 | -0.789 | 0.855 |
| AGAACGAGGGCACCCTGAGTTGATAGCAGAGTAG | 3.24 | 2.84 | 0.579 | -0.333 | 0.0786 | 1.29 | 0.283 | 0.732 | -0.996 | 2.16 |
| CCTAGTTGGTCTAGGTCACACACGCTATAGGTAC | 2.17 | 3.05 | 0.258 | 0.48 | 2.14 | 1.4 | 0.764 | 2.1 | 1.82 | 2.63 |
| AGAATGAGGGCAATGAGTTGATAGCACGGGTGGC | 4.59 | 3.33 | 0.634 | 0.0242 | 0.0668 | 1.89 | 5.25 | 0.357 | 0.124 | 2.04 |
| CGTCCAAGGTCAAAGTCAGTGAAAGAGACTCGAA | 3.22 | 3.56 | -0.516 | -0.183 | 2.62 | 3.72 | 0.349 | 4.01 | 1.36 | 5.14 |
| TCGAGTACGTTAGGGGCATTCAGAATGGCGTCGA | 0.475 | -0.595 | -1.29 | -1.15 | -0.704 | 1.69 | 5.78 | -0.118 | -0.866 | 0.723 |
| CCTGCTAGGTCAATGGTCAGCTACAGCAGCTCGC | 4.55 | 3.95 | -0.354 | -0.419 | 1.53 | 1.04 | -0.299 | 1.64 | -0.404 | 3.58 |

| Sequence | PBM binding z-score [1] | PBM binding z-score [2] | PBM binding z-score [3] | PBM binding z-score [4] | PBM binding z-score [5] | PBM binding z-score [6] | PBM binding z-score [7] | PBM binding z-score [8] | PBM binding z-score [9] | PBM binding z-score [10] |
| --- | --- | --- | --- | --- | --- | --- | --- | --- | --- | --- |
| TGAATGAGGTTCTAAGATCAGGGAACGTTGCAAA | -0.614 | 0.0916 | -0.614 | -0.528 | -0.83 | -0.331 | -0.563 | -0.599 | -0.564 | -0.67 |
| TCTCGGAGGACACGAAGGTAAGAGCTTTCCAGAG | 1.18 | -0.283 | -1.16 | -1.1 | -1.58 | -0.316 | -1.01 | -0.153 | -0.725 | 1.25 |
| ATATGTAGGTTATCGGGTCATTCAATTTGCGCAT | 7.45 | 7.56 | 2.44 | 2.36 | 2.28 | 3.43 | 1.39 | 3.8 | 1.75 | 2.87 |
| CAAACTCGGTCACAGAGGTCAAAGTCCGTGCGTA | 5.32 | 6.01 | 1.83 | 1.84 | 5.93 | 6.25 | 8.31 | 6.39 | 2.88 | 4.75 |
| ATCACTAGGTAACCAAGTTCAGTGAATGCCGAAC | 4.99 | 4.16 | 1.62 | 0.399 | 0.811 | 2.06 | 1.73 | 0.23 | 0.365 | 1.01 |
| ATACCAAGGTGCTCGTGAGGTCGTTGATACTAAC | -0.245 | 0.0535 | 0.246 | 0.215 | 0.541 | 2.27 | 0.582 | 1.85 | -0.377 | 0.57 |
| CCTACTGGGCCACGAAAGGTCATTTATTCAGTGA | 5.5 | 5.64 | -0.2 | -0.0827 | 2.68 | 5.07 | 2.29 | 4.64 | 1.05 | 3.78 |
| ATCTCTAGGTAAAGTCCAGTGAAAGATCGATAGA | 2.45 | 1.54 | 1.13 | 0.971 | 0.584 | -0.13 | 0.187 | -0.113 | 0.971 | 0.414 |
| TGAATGAGGTTATAAGATCACGGAACGTTGCAAA | 0.939 | 2.19 | 1.02 | 1.32 | 0.335 | 1.43 | 0.182 | 2.09 | 0.409 | 1.5 |
| CAAACTAGGTCAAGGTCGAAGTCGGTTTGTGCCA | 8.51 | 8.63 | 2.92 | 2.06 | 3.02 | 2.71 | 0.704 | 3.14 | 0.902 | 4.47 |
| AGAGTGAGGTTAAGATCAGGGAAACAGAATACAT | 0.514 | 1.39 | 0.929 | 0.933 | 1.63 | 1.62 | 1.51 | 2.02 | 1.55 | 2.38 |
| ATCTTTAGGTAAAGTTCAGTGAAAGATCGATAGA | 1.08 | 1.4 | 0.514 | 1.26 | 0.959 | 2.02 | 1.36 | 1.27 | 0.483 | 2.65 |
| TCTTGTAGATCAATAGAGATTAAGAAAGTGCGCT | 1.45 | 0.39 | 0.292 | 1.02 | -0.0923 | 0.374 | 0.261 | -0.0638 | 0.076 | -0.192 |
| CCTTACGGGTCGAGGTTATAGCACGGGTGGTACG | -0.517 | 0.508 | -0.109 | -1.51 | 1.53 | 1.11 | 0.209 | 1.61 | -0.219 | 1.97 |
| TAGCTTAGGTCATGGGCCAGTATACCACGCGAAC | 1.43 | 2.29 | 0.945 | -0.133 | 1.14 | 1.82 | -0.151 | 2.69 | 0.342 | 4.1 |
| ACTAGCAGGCCAAGTCTGGGTCACTCAAACAAAG | 2.25 | 3.03 | -0.209 | -0.38 | 0.811 | 0.664 | -0.106 | 1.59 | -0.573 | 1.75 |
| TCAGACAGATGAAGGTAACTCAGGTACGCAGTCG | 2.29 | 0.179 | -0.273 | -0.478 | 0.326 | 0.521 | 0.216 | 0.684 | 0.265 | 0.227 |
| CCTAGTTGGTCATGAGGTCACACACCGGATATGA | 2.85 | 4.41 | 1.13 | 0.4 | 4.56 | 5.34 | 2.23 | 5.4 | 2.94 | 4.14 |
| CGTCAAAGTTCAACAAAGGTAACGTAAAGCACGC | 0.464 | 2.37 | 1.21 | 0.778 | 3.04 | 5.18 | 3.03 | 4.08 | 1.53 | 5.32 |
